Drawing on ChEMBL document CHEMBL4513216, “Probing the Open Global Health Chemical Diversity Library for Multistage-Active Starting Points for Next-Generation Antimalarials” (ACS Infect Dis, 2020), this text covers INHIBITION for 107 molecules.

In all, about 69,000 compounds went through this assay and about 8,600 (12%) showed an effect of 50% or more. The full list was thinned out, with strong results kept by preference.

For the experiment, the system named is Plasmodium berghei. The experiment in a line: Screen against P. berghei liver stage (PbLuc), transformed with Luciferase, at 10uM. The format is functional, HepG2. The note with it: tested at 10 uM.
Regarding `CS(=O)(=O)CCCNC(=O)C1(c2cccc(Cl)c2)CC1`, the INHIBITION is reported as 28.3%. As to `Cc1cccc(N(CCC(N)=O)C(=O)c2cnccn2)c1`, the INHIBITION was determined as 12.9%. As for `O=C(CN(Cc1cccs1)c1ccc(F)cc1)NC1CCOCC1`, the figure is 37.6%; as for `COc1ccc(OCCN(C)CCCn2cnc3c(N)ncnc32)cc1`, 10.6%; as for `CN(C(=O)c1cccc2[nH]ncc12)C1CCN(c2ccccn2)CC1`, 59.7%. For the molecule `CC(C)NC(=O)CCCn1cnc2ccccc2c1=O`, the INHIBITION is on record as 10.5%. To `NC(=O)c1ccc(OCC(=O)NS(=O)(=O)c2ccc3c(c2)CCC3)cc1` belongs 15.533%; to `CN(C)C(=O)c1cccc(CN2CCN(CCO)CC2)c1`, -170%. As for `CCNCCc1nc2cc(F)ccc2[nH]1`, the figure is 72.3%; as for `O=C(CCc1ccsc1)Nc1cnccc1O`, -3.43%. To `c1cnnc(N2CCCC2CNCc2nc(-c3ccco3)no2)c1` (configuration not stated) belongs 30.42%; to `CC(C)c1cc2c(s1)NC(c1ccccc1)NC2=O` (configuration not stated), 9.63%. As to `c1ccc(-n2cc(CNC3CCc4ncnn4C3)nn2)cc1` (configuration not stated), the INHIBITION was 41.45%. To `COc1ccc(-n2ncc3c2NC(=O)CSC3C(C)C)cc1` (configuration not stated) belongs 5.51%; to `COc1ccc(Oc2nccnc2C2CCN(C(C)=O)CC2)cc1`, 58.1%. As for `O=C(c1ccco1)N1C[C@H]2CCCN(Cc3nccs3)[C@H]2C1`, the figure is 1.71%; as for `Cc1nn(C)c(C)c1C1CCCN1C(=O)c1ccnc(N(C)C)c1` (configuration not stated), -4.16%; as for `CC(=O)N(Cc1noc(C2CC2)n1)C1CCN(Cc2ccccc2)C1` (configuration not stated), -6.44%. To `Cc1cnn(CC2CCCN2C(=O)c2cc(Cl)ccc2F)c1` (configuration not stated) belongs 22.9%; to `CN(C)c1ncnc2c1CCN(CC1CCOC1)CC2` (configuration not stated), 19.9%; to `CC(=O)N1CCc2ccccc2C1CC(=O)NCc1nnc(C)o1` (configuration not stated), 61.2%. For `CCc1cc(NC(=O)C2CCCN(C(=O)c3ccncc3)C2)[nH]n1` (configuration not stated), the INHIBITION is on record as 8.86%. Consider `CCN(CC1CN(Cc2cccnc2)CCO1)c1cccnn1` (configuration not stated), for which the INHIBITION came out at 48.3%. As for `COCC(=O)N1C[C@H](N(C)Cc2cncnc2)[C@H]2OCCC[C@H]21`, the figure is 64.7%. As for `COc1ccc(C(=O)CCc2nc(C3CC3)no2)cc1`, the figure is -23.3%.

Turning to `COc1ccc(CCC(=O)Nc2ccncc2C)cc1`, the INHIBITION amounted to 12.8%. As to `Cc1ccc(N2CCCC(NCc3ccsc3)C2)nn1` (configuration not stated), the INHIBITION came out at 5.44%. For `CN(Cc1cn2ccccc2c1C#N)C1CCCN(c2cccnn2)C1` (configuration not stated), the INHIBITION is on record as 59.4%.

For `CC(C)(C)C(O)CN1CCN(C(=O)COCC2CC2)CC1` (configuration not stated), the INHIBITION turned out to be 10.6%.

Regarding `CCc1nc(C2CCCN(C(=O)c3ccncc3)C2)no1` (configuration not stated), the INHIBITION is -61.4%. As for `COc1ccc(C(=O)NCCCn2ccnc2)c(OC)n1`, the figure is 26.6%; as for `CCC(C)N(Cc1sccc1C)C(=O)c1cnc[nH]1` (configuration not stated), 9.41%; as for `CN(C)CC1CN(Cc2ccsc2)Cc2nccn2C1` (configuration not stated), 31.8%. With `CCn1nc(C)c(S(=O)(=O)Nc2cccc(C(=O)O)c2C)c1C`, the INHIBITION was determined as 62.4%. To `CC1CCN(c2nc3cn(-c4ccccc4)c(=O)c-3c[nH]2)CC1` belongs -21.5%; to `NCc1ccc(Oc2cccc(Cl)c2Cl)nc1`, 28.7%; to `CCC(C(=O)NCCc1coc(-c2ccc(C)cc2)n1)N(C)C` (configuration not stated), 10.5%. Take `CC(C)c1ncc2c(n1)CN(Cc1noc(-c3ccccc3)n1)CC2`: the INHIBITION was determined as 45.7%. For `CC1CN(Cc2noc(C3CC3)n2)CCN1Cc1noc(C2CC2)n1` (configuration not stated), the INHIBITION is 33.8%. `O=C(CCN1CCCO1)NC1CCCN(CC2CCCCC2)C1` (configuration not stated): the INHIBITION was 50.5%. To `COc1ccccc1C1(CNc2nnc(C)c(C)c2C#N)CCOCC1` belongs -10.2%; to `Cn1ncc2c(NC3CCCN(C(=O)C4CC4)C3)nc(C(C)(C)C)nc21` (configuration not stated), 62.9%. To `CS(=O)(=O)NCc1noc2c1CN(C(=O)C1CCC1)CC2` belongs 18.6%. As for `Cc1ccc(NCc2nc3n(n2)CCCCC3)c(C)c1`, the figure is 2.69%; as for `CN1CCN(C2CCN(CC(O)c3ccccc3F)CC2)C1=O` (configuration not stated), 17.065%; as for `CCc1nc(C2CCCN2C(=O)c2ccc3c(c2)COC3)no1` (configuration not stated), 33.8%.

On to `COc1cccc(CC(=O)N2CCCN(c3ccnc(C)c3)CC2)c1`, for which the INHIBITION is given as -1.25%.

In the case of `CC1=CC[C@@H]2CN(C(=O)c3ccc(-c4nnn(C)n4)cc3)C[C@@H]2C1`, the INHIBITION was 35.8%. With `Cc1c(Br)cc2c(c1C)OCC(N(C)C)C2=O` (configuration not stated), the INHIBITION was 24.8%. As for `COCC1CC2(CCN(Cc3cnn(C)c3)CC2)CN1C(C)C` (configuration not stated), the figure is 37.5%. To `CC(C)c1nc(CN(C)C(=O)c2cn3ccsc3n2)cs1` belongs 50.5%.

On to `Cc1cccc(COC[C@@H]2CC[C@H]3[C@H](CCN3Cc3ccco3)O2)n1`, for which the INHIBITION is reported as 43.5%. In the case of `Cc1ccccc1C(=O)Nc1ccc(OC2CCN(C)CC2)cc1`, the INHIBITION was found to be 10.7%. As for `CN(Cc1nnc(C2CC2)n1C)C(=O)c1ccnc(OC2CCC2)c1`, the figure is -13.4%; as for `O=C(CO)N1CC[C@@H](N2CCN(c3ccccc3F)CC2)[C@H](O)C1`, 52.6%; as for `Cn1c2c(ccc1=O)CCN(Cc1ccoc1)CC2`, -93%.

Turning to `Cn1cnnc1CN1CCC2(CCC(=O)N(Cc3ccccc3)C2)CC1`, the INHIBITION is listed as 76.2%. To `O=C1N(Cc2ccc(F)cc2)CCCC12CCN(C1CCSCC1)C2` (configuration not stated) belongs 33.3%. As for `CC(C)CC(=O)N1CCN(Cc2csc(-c3ncccn3)n2)CC1`, the figure is 10.6%; as for `Cc1cc(C(=O)NC(C)CC(=O)c2ccco2)[nH]n1` (configuration not stated), 37.9%. As for `O=C(NCCN1CCCCCC1)c1coc(COc2ccc(F)cc2)n1`, the figure is 7.15%; as for `CC(C)c1noc(CCC(=O)N2CCSCC2)n1`, 51.8%; as for `CCN1CCN(C(=O)c2cc(-c3cccs3)cs2)CC1`, -15.5%. As to `CCN1CCCC1CNC(=O)Cc1c(C)n[nH]c1-c1ccc(F)cc1` (configuration not stated), the INHIBITION is 38.8%. As for `Cc1ccc(C(=O)N2CC[C@@H]3[C@H]2CCC(=O)N3c2ccccc2)o1`, the figure is 31.8%. As for `c1cnc(Nc2ccc(C3CCCCN3Cc3ccncc3)cn2)nc1` (configuration not stated), the figure is 23.3%; as for `CCC(=O)NC1CCCN(c2cncc(OCc3ccccc3)n2)C1` (configuration not stated), 1.56%. `Cc1c(NCc2ccc(C#N)cc2)cccc1S(=O)(=O)NC1CC1`: the INHIBITION was 73.9%. `CC(CNC(=O)c1cn(-c2ccccc2)nn1)Cn1cccn1` (configuration not stated): the INHIBITION was 20.2%. As for `Cn1ccnc1C(=O)N1CCOC(Cc2ccc(Cl)cc2)C1` (configuration not stated), the figure is 47.2%. To `CC(C)Cc1nc(CN(C)c2cc(C(C)C)nc3ccnn23)no1` belongs -30.6%; to `c1ccc(CCCN2CCN(c3ccc4nncn4n3)CC2)cc1`, 74.7%; to `COc1cc(C(=O)NCc2cc(N3CCOCC3)ncn2)ccn1`, 63.7%. As for `OCCn1nccc1C1CCN(Cc2nc(C3CC3)no2)CC1`, the figure is 33.7%. As to `CS(=O)(=O)N1C[C@H](C(=O)Nc2cnccn2)C[C@H]2OCC[C@H]21`, the INHIBITION was found to be 61.5%. To `Cc1cc2c(=O)n3c(nc2s1)CCN(C(=O)c1ccncc1)CC3` belongs 19.9%; to `CCN(CC)C(=O)Cn1cc(C(=O)NCCCc2scnc2C)nn1`, 56.3%; to `Cc1cc(CN(CC(N)=O)CC(C)C)no1`, 7.39%. To `CCn1nnc2c1CCN(S(C)(=O)=O)C2COCc1ccccc1` (configuration not stated) belongs -3.51%; to `CN1CCO[C@@H]2CN(C(=O)c3ccc4ncccc4c3)CC[C@@H]2C1`, 58.4%.

Turning to `CS(=O)(=O)c1ccc(CNC(=O)Nc2cn[nH]c2)cc1`, the INHIBITION is given as -21.7%. As for `Cc1ccccc1S(=O)(=O)N[C@@H]1CC[C@@H](N2CCNC(=O)C2)[C@@H]1O`, the figure is 6.65%; as for `CN(C)c1ccc(C(=O)NCC2(O)CCOCC2)cc1`, -3.95%; as for `O=C([C@H]1COC[C@H]2CN(c3ncc(F)cn3)C[C@H]21)N1CCOCC1`, -0.554%. To `CC1CCN(C(=O)[C@@H]2CC[C@@H]3[C@@H](CCN3c3ncc(F)cn3)O2)CC1` belongs 62.4%. For `COc1cc2c(nn1)CCN(Cc1ncc(C(C)(C)C)o1)C2`, the INHIBITION was 18.9%. To `CS(=O)(=O)CCn1ccc(NC(=O)CCc2cccc(F)c2)n1` belongs 13.8%.

Turning to `CN(Cc1cccc(F)c1)Cc1nc2c(cnn2C)c(=O)[nH]1`, the INHIBITION is 23.7%. As for `COCC(=O)N1CCC(=O)N(C2CCCC2)Cc2ccccc21`, the figure is -20.1%; as for `CCn1cc(NC(=O)C2CCN(CC(=O)NCC(C)C)CC2)cn1`, 37.4%.

On to `Cc1ccc(NCc2cncc3c2CCN(Cc2ccccn2)C3)nn1`, for which the INHIBITION is -30.7%. For the molecule `Cn1cc(CN2CCc3onc(COCC4CC4)c3C2)cn1`, the INHIBITION stood at 5.96%. `CCc1nnc(CN2CCCN(C(=O)c3ccccn3)CC2)o1`: the INHIBITION stood at -47.6%. In the case of `O=C([C@H]1C[C@H]2OCC[C@H]2N(C(=O)C2CCOCC2)C1)N1CCCCO1`, the INHIBITION is given as 28.3%. As to `CC(=O)c1c(C)nn(CC(=O)N2CCCC2c2ccc(C(N)=O)s2)c1C` (configuration not stated), the INHIBITION is reported as 65.7%. `CCc1nc(C2CCCN2Cc2nccn2Cc2ccccc2)no1` (configuration not stated): the INHIBITION is 32%. Turning to `Cn1nc2c(cc1=O)CN(Cc1nc3ccccc3c(=O)[nH]1)CC2`, the INHIBITION was 9.04%. In the case of `COc1ccc(OC2CCN(C(=O)[C@@H](N)Cc3c[nH]cn3)CC2)cc1`, the INHIBITION stood at 23.3%. To `COCCn1cc2c(n1)C(CNC(=O)c1cc(C)[nH]c1C)OCC2` (configuration not stated) belongs 23.6%. As for `CC(=O)N1CCN(C(=O)c2csc(-c3ccc(C)cc3C)n2)CC1`, the figure is 17%. Consider `COc1cccc(CC(=O)N2CCC(NCc3c[nH]nc3C)CC2)c1`, for which the INHIBITION is -17.35%. To `CCN(Cc1ccc2c(c1)OCO2)C(=O)NC(C)Cn1ccnc1` (configuration not stated) belongs 26.4%; to `N#Cc1ccc(CNCCn2cccn2)c(F)c1`, 20.74%; to `O[C@H]1[C@H](n2cc(-c3cccnc3)nn2)c2ccccc2C12CCNCC2`, 31.2%. As for `Cc1ccc(C2c3c(n[nH]c3C)N=C3COC(=O)C32)cc1C` (configuration not stated), the figure is 55.3%; as for `CC(C)Nc1nc2c(c(N(C)C)n1)CCN(Cc1nccn1C)CC2`, 21.7%; as for `OC1(CN2CCCC2)CCCN(Cc2cnc(-c3ccco3)nc2)C1` (configuration not stated), 61%.
